The other results are listed elsewhere or left out. No count for the full screen is at hand.
Target: furin, P09958
Test: furin cleavage Z-score vs untreated control; higher = more cleavage, active = 3.5 or more, inactive = 1 or less, 8 variable residues between constant flanks
How it was run: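 Read counts from sequencing released DNA gave abundance for each bead-bound 8-mer peptide–cDNA fusion cut by purified furin over 7.5, 15 or 30 min. The cleavage Z-score compares log counts with furin-free reactions after lowess adjustment and median absolute deviation scaling.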
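Also: purified furin at 1:10 enzyme:substrate in 50 mM HEPES pH 7.5.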

Sequence of furin, P09958 (P09958 whole entry): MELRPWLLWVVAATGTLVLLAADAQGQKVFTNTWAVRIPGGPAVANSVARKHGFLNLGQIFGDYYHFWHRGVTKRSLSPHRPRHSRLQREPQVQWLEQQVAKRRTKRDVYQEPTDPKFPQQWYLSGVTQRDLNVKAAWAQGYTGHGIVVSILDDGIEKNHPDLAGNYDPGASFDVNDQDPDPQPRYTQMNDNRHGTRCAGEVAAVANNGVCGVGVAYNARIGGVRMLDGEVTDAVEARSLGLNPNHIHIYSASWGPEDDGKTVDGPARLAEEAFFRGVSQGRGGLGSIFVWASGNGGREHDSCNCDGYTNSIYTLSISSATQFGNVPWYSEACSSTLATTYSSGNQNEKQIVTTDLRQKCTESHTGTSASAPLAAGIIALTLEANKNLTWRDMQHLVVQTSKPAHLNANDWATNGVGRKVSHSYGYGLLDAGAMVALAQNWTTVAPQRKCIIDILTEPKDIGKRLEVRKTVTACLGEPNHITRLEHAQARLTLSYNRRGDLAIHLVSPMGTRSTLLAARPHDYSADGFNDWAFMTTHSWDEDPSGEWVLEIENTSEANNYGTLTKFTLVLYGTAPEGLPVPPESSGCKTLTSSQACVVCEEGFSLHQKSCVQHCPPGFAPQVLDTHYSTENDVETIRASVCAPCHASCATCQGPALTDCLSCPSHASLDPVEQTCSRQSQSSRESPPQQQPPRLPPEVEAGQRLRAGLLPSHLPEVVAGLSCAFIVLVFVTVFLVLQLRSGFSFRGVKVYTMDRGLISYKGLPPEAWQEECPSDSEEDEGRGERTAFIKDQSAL

Row | Sequence | furin cleavage Z-score (7.5 min) | furin cleavage Z-score (15 min) | furin cleavage Z-score (30 min)
1 | CAVIAPAVQTAGNASASA [HC1033] | 0.392 (inactive) | 0.329 (inactive) | 0.692 (inactive)
2 | CAFFTELDGVAGNASASA [HC1221] | -0.975 (inactive) | -0.00103 (inactive) | -0.854 (inactive)
3 | CAEVPCHRPFAGNASASA [HC2407] | -0.191 (inactive) | 0.106 (inactive) | 0.623 (inactive)
4 | CAECVVCCSMAGNASASA [HC2140] | 0.85 (inactive) | 1.09 | -0.883 (inactive)
5 | CAEVPCHRPYAGNASASA [HC2409] | 0.869 (inactive) | -0.249 (inactive) | 1.01
6 | CAEVVTSCWVAGNASASA [HC2220] | -1.37 (inactive) | 0.202 (inactive) | -0.78 (inactive)
7 | CAVVCCSRSYAGNASASA [HC2053] | -1.24 (inactive) | -0.358 (inactive) | 0.798 (inactive)
8 | CACVCCSMSYAGNASASA [HC2000] | -0.467 (inactive) | -0.374 (inactive) | 0.0175 (inactive)
9 | CAMWKCLIRLAGNASASA [HC964] | 0.587 (inactive) | 2.14 | 2
10 | CAGKKRTVEMAGNASASA [FS-2861] | -0.948 (inactive) | 0.0508 (inactive) | -1.47 (inactive)
11 | CASNQRPKRLAGNASASA [FS-298] | 5.25 (active) | 8.19 (active) | 7.26 (active)
12 | CASPSRTKRLAGNASASA [FS-870] | 7.89 (active) | 8.76 (active) | 6.67 (active)
13 | CAMKKRTKRLAGNASASA [FS-365] | 9.31 (active) | 8.89 (active) | 7.26 (active)
14 | CAANRRDVRLAGNASASA [FS-322] | 0.0384 (inactive) | -1.82 (inactive) | 1.41
15 | CAEVVCHRPSAGNASASA [HC2350] | -0.3 (inactive) | 0.778 (inactive) | 0.34 (inactive)
16 | CADWMEECSQAGNASASA [HC1808] | 0.73 (inactive) | -0.408 (inactive) | -0.438 (inactive)
17 | CAVVCCSMSMAGNASASA [HC2086] | 0.14 (inactive) | -1.35 (inactive) | 0.14 (inactive)
18 | CAVPQSFQVAAGNASASA [HC770] | -0.249 (inactive) | -1.95 (inactive) | -0.519 (inactive)
19 | CAPSQRSKRPAGNASASA [FS-477] | -0.582 (inactive) | 0.273 (inactive) | -0.55 (inactive)
20 | CAHPQRSKKAAGNASASA [FS-248] | -0.0765 (inactive) | 0.432 (inactive) | 1.4
21 | CAVTQRSKRAAGNASASA [FS-388] | 10.4 (active) | 9.15 (active) | 7.46 (active)
22 | CATQQRSKRAAGNASASA [FS-1496] | 7.63 (active) | 7.61 (active) | 6.89 (active)
23 | CAGWLRSKKAAGNASASA [FS-1530] | -0.625 (inactive) | -0.994 (inactive) | -0.39 (inactive)

Row | Sequence | furin cleavage Z-score (7.5 min) | furin cleavage Z-score (15 min) | furin cleavage Z-score (30 min)
24 | CAGRKPARLIAGNASASA [HC1447] | -1.48 (inactive) | -1.33 (inactive) | -0.697 (inactive)
25 | CARHVRSYNHAGNASASA [FS-2026] | 0.349 (inactive) | 0.971 (inactive) | 3.01
26 | CAPAGRISRSAGNASASA [FS-835] | 6.15 (active) | 10.5 (active) | 8.23 (active)
27 | CARHVRISRSAGNASASA [FS-708] | 10.5 (active) | 10.5 (active) | 7.87 (active)
28 | CAIPLVGAPLAGNASASA [HC229] | -1.25 (inactive) | -1.1 (inactive) | -0.498 (inactive)
29 | CAYGVGSSIAAGNASASA [HC512] | -0.889 (inactive) | -1.2 (inactive) | 0.412 (inactive)
30 | CALDPQARVAAGNASASA [HC1493] | -1.42 (inactive) | -2.18 (inactive) | -0.348 (inactive)
31 | CAKCPCQVPSAGNASASA [HC1216] | 0.69 (inactive) | 0.244 (inactive) | -0.458 (inactive)
32 | CALRLRGPRAAGNASASA [FS-943] | 4.69 (active) | 3.33 | 3.8 (active)
33 | CAKCPRQRRAAGNASASA [FS-445] | 7.55 (active) | 6.15 (active) | 7.23 (active)
34 | CALRPRQRRAAGNASASA [FS-360] | 7.42 (active) | 7.73 (active) | 6.07 (active)
35 | CAQRQRAKRNAGNASASA [FS-1252] | 13.8 (active) | 13.3 (active) | 10.1 (active)
36 | CALTPLRDWAAGNASASA [HC637] | -0.181 (inactive) | 1.58 | -0.616 (inactive)
37 | CAQRQKKVTFAGNASASA [HC1394] | 1.32 | -2.05 (inactive) | -3.25 (inactive)
38 | CAISPRQRRAAGNASASA [FS-543] | 7.77 (active) | 6.99 (active) | 6.1 (active)
39 | CAPRARCRRAAGNASASA [FS-138] | 8.91 (active) | 10.2 (active) | 7.25 (active)
40 | CAISGIQYLAAGNASASA [HC1045] | -1.05 (inactive) | 0.557 (inactive) | -1.83 (inactive)
41 | CALRWRQRRAAGNASASA [FS-272] | 3.83 (active) | 4.93 (active) | 3.79 (active)
42 | CAKIPRFRRIAGNASASA [FS-449] | 0.2 (inactive) | 0.191 (inactive) | 2.93
43 | CARRPEGRTWAGNASASA [HC195] | -0.89 (inactive) | 0.845 (inactive) | -0.916 (inactive)
44 | CAARAACRAAAGNASASA [HC1520] | -1.54 (inactive) | -0.427 (inactive) | -0.259 (inactive)
45 | CALRPRFRREAGNASASA [FS-614] | 10 (active) | 8.78 (active) | 6.07 (active)

Source: the supplement of paper PMC3545927
